Screens: PubChem BioAssay, National Center for Advancing Translational Sciences (NCATS)
This is a sample that favours compounds with a hit; in the whole collection about 19% have one here.
DT40 TDP1 no CPT: qHTS for Inhibitors of human tyrosyl-DNA phosphodiesterase 1 (TDP1): qHTS in cells in absence of CPT; 15% of 420,000 active; Potency, µM (doses to about 46.2 µM), usual class: inhibitors; DT40 Tdp1-/- hTDP1 cells, no CPT, ATP luminescence, 48 h; also: nearly all actives have a fitted effect of over 55% in size
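Camptothecin absent (DMSO only). Human TDP1-complemented DT40 knockout cells, 400 cells/well, 37 °C for minimum 48 hr; ATP measured via CellTiter-Glo, 30 min dark incubation, luminescence.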
IL1B secr inh: qHTS for Inhibitors of Inflammasome Signaling: IL-1-beta AlphaLISA Primary Screen | THP-1 LPS/ATP IL-1B secretion, AlphaLISA, 16 h; hits give low values | activity change, % at 57.5 µM | 4.7% of 360,000 active | AID 743279, 2014; in the data active = activity change below about -50%; inconclusive = mostly about -30% to -49%
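THP-1 cells pretreated 1 hr with compounds (up to 57.5 uM final), then stimulated with LPS (250 ng/mL final) plus ATP (1.25 mM final); secreted IL-1B measured by AlphaLISA after 16 hr, decreased signal indicating inhibition.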
TDP1 cell CPT: qHTS for Inhibitors of human tyrosyl-DNA phosphodiesterase 1 (TDP1): qHTS in cells in presence of CPT | Potency, µM (doses to about 46.2 µM), most hits filed as inhibitors | 12% of 420,000 active | AID 686979, 2013 | chicken DT40 Tdp1-/-;hTDP1 cells + 20 nM CPT, ATP luminescence, 48 h; also: nearly all actives have a fitted effect of over 55% in size
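Cell growth measured by CellTiter-Glo luminescence after a minimum 48 h, 37 C compound exposure with 20 nM CPT in Tdp1-knockout DT40 cells stably expressing hTDP1, seeded 400/well; qHTS titration format.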
Giardia kill: Small Molecules that selectively kill Giardia lamblia: qHTS | Giardia lamblia trophozoite viability | activity change, % at 7.66 µM, hits read low | 0.15% of 340,000 active | AID 540267, 2011; in the data active = activity change below about -80%; inconclusive = between about -30% and that limit;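 also: parasites exposed to compound for two days anaerobically before the ATP read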
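Trophozoite viability was measured as ATP-dependent luminescence, read 15-30 min after reagent addition. Before that, parasites at 100 cells/well were exposed to compounds for 48 h, anaerobically, at 37 deg C.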
ELG1 repair inh: qHTS screen for small molecules that inhibit ELG1-dependent DNA repair in human embryonic kidney (HEK293T) cells expressing luciferase-tagged ELG1 | HEK293T ELG1-luciferase reporter, luminescence, 16 h; DNA damage induced by 5-fluorouridine | Potency, µM (highest dose often 46.1 µM), usual class: inhibitors | 2.3% of 330,000 active | AID 504467, 2011; also: nearly all actives have a fitted effect of over 55% in size
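In this reporter screen, reduction of luminescence relative to DMSO vehicle indicated activity. Compounds and 5-fluorouridine were added together to 2,000 cells per well, incubated for 16 hr at 37 °C, then developed with ONE-Glo.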
TDP1 block: qHTS Assay for Inhibitors of Tyrosyl-DNA Phosphodiesterase (TDP1). Tyrosyl-DNA phosphodiesterase 1 (Homo sapiens), Q9NUW8. recombinant TDP1, AlphaScreen DNA substrate cleavage. Potency, µM (top dose mostly 130 µM), most hits filed as inhibitors. 0.28% of 350,000 active. AID 485290, 2010; also: nearly all actives have a fitted effect of over 40% in size
Target sequence (Q9NUW8 whole entry, looked up): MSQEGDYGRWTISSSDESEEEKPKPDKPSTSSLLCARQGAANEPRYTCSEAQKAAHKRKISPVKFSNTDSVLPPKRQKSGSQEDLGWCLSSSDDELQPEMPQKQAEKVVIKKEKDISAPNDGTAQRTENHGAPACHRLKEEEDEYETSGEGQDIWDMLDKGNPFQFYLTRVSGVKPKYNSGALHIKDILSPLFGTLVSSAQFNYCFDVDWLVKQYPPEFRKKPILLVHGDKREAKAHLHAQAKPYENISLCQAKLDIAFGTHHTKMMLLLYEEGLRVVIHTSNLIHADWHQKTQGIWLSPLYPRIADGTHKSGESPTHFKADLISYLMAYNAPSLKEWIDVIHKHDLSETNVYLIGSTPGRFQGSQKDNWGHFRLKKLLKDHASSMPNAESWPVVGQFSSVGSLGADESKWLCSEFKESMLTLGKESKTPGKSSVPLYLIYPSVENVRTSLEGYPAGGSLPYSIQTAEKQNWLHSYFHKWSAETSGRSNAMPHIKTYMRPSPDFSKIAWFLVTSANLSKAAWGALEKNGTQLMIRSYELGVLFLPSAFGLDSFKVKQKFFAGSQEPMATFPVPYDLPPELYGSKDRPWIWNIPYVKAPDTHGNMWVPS
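Recombinant E. coli-expressed Tdp1 (1 nM) preincubated with compound 15 min at RT, then 5'-biotin/3'-phosphotyrosine-FITC DNA substrate (15 nM) added for 5 min. AlphaScreen beads (10 ug/ml) added, 10 min RT; tyrosine-FITC cleavage read as signal loss.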
Hits are given with their value; n = inactive; u = inconclusive; x = no result given; [ ] = remark or other dose. Unless noted, calls follow the shape of the dose curve; as a rule, active = well fitted curve in the direction sought with a large enough effect; inconclusive = small, poorly fitted or top-dose-only effect, or another doubt; inactive = no such curve, though single readings can be large; an effect the other way counts as inactive or inconclusive.

SMILES | DT40 TDP1 no CPT | IL1B secr inh | TDP1 cell CPT | Giardia kill | ELG1 repair inh | TDP1 block
c1ccc(CN2CCN(c3ncnc4nc[nH]c34)CC2)cc1 | u | n | u | n | n | n
O=C(c1ccc(N2CCCCC2)c([N+](=O)[O-])c1)N1CCN(c2ccccn2)CC1 | u | n | n | n | n | n
O=C(NCCn1cc(SCc2ccccc2)c2ccccc21)c1cccs1 | 7.3µM | x | 15µM | x | x | n
COC(c1ccccc1)c1nnc(CCC(=O)N(C)CCOc2ccccc2)o1 (centres undefined) | u | -59 | n | n | u | n
COc1ccc(OC)c(CNC(=O)Cc2ccc(NC(=O)N3CCSc4ncccc43)cc2)c1 | u | x | u | x | x | n
CC(C)N(C(=O)[C@H]1C[C@H](CC(=O)NCCCN(C)C)C(=O)N2CCc3c([nH]c4ccc(Cl)cc34)[C@]12C)C(C)C | 14.6µM | n | u | n | u | n
CCCCC[C@H](O)/C=C/[C@@H]1[C@@H](C/C=C\CCCC(=O)OC)[C@@H](O)C[C@H]1O | u | n | n | n | u | 50.1µM
COc1ccc(Br)c(Cn2c(C)c(C(=O)NCc3ccc4c(c3)OCCO4)sc2=O)c1 | n | n | u | x | x | x
COc1ccc(C2C(C(=O)NCCN3CCOCC3)c3ccccc3C(=O)N2C2CCCCC2)cc1 (centres undefined) | 5.2µM | n | 7.3µM | n | n | n
O=S1(=O)CC(N2CCN(c3ncccn3)CC2)CN1Cc1ccc(F)cc1 (centres undefined) | n | n | n | x | x | x
COc1ccc(C(CNC(=O)c2cc3c(s2)CCC(C)C3)N2CCOCC2)cc1 (centres undefined) | u | n | 23µM | n | n | n
c1ccc(-c2nnc3ccc(N4CCCC4)nn23)cc1 | u | n | n | n | n | n
CC(C)c1nn2c(=O)cc(COc3cccc(NC(=O)c4ccco4)c3)nc2s1 | n | n | u | n | n | n
C[C@H](NC(=O)c1ccccc1)C(=O)N1CCN(Cc2ccc3c(c2)OCO3)CC1 | n | n | n | n | n | n
Cc1ccc2c(c1)cc(CN(Cc1cccs1)C(=O)c1ccco1)c1nnnn12 | 16µM | n | u | n | u | n
CS(=O)(=O)N(CC(=O)NCCSCc1cccc(Cl)c1)c1ccccc1F | u | n | n | n | n | x
O=C(NC(=S)Nc1nc(-c2ccccc2)cs1)c1cccs1 | n | n | n | n | u | n
COc1ccc(S(=O)(=O)N2CCN(C(=O)c3ccccc3Cc3ccccc3)CC2)cc1OC | 23µM | n | u | x | x | x
COc1ccc(NC(=O)CSc2nnc(CN3CCOCC3)n2C)cc1Cl | n | n | n | n | x | x
CCCN(CCC)S(=O)(=O)c1ccc(C(=O)Nc2nnc(-c3cc(OC)cc(OC)c3)o2)cc1 | 4.61µM | n | 5.8µM | n | 1.46µM | n
O=C(Nc1nnc(-c2ccccn2)o1)c1cccc(Cl)c1 | u | n | u | n | u | n
CC1CCN(c2ccc3nnc(CCC(=O)N4CCN(c5ccccc5F)CC4)n3n2)CC1 | 14.6µM | n | 23.1µM | n | u | n
Cc1ccc(C)c(Oc2coc3cc(OC(=O)c4cccs4)ccc3c2=O)c1 | u | n | 29µM | n | x | x
Cc1cccc(C(=O)Nc2nc3nc(-c4ccccc4)cc(=O)n3[nH]2)c1 | n | x | n | x | x | n
COC(=O)CC1c2ccccc2S(=O)(=O)N1Cc1ccccc1 (centres undefined) | n | n | n | n | n | n
SMILES | DT40 TDP1 no CPT | IL1B secr inh | TDP1 cell CPT | Giardia kill | ELG1 repair inh | TDP1 block
CN(Cc1ccc(C(C)(C)C)cc1)C(=O)c1ccc2c(c1)OCO2 | u | n | n | u | n | n
CCOc1ccc(OCC)c(NC(=O)CN2CCN(c3cccc(C)c3C)CC2)c1 | 23µM | n | 16µM | n | u | x
COc1ccc(NC(=O)c2ccco2)cc1NC(=O)c1cc(Br)ccc1Cl | 20.6µM | x | n | x | x | n
CCOC(=O)Nc1ccc2c(c1)N(C(=O)OC)c1ccccc1CC2 | u | n | u | n | n | n
CN(C)c1ccc(/C=C/CNC[C@H]2O[C@@H](n3ccc(N)nc3=O)[C@H](O)[C@@H]2O)cc1 | n | n | n | x | x | x
COCCN1CCN(c2c(C)c(C)nc3cc(-c4cccc(OC)c4)nn23)CC1 | u | n | u | n | x | x
CC(C)CN(C(=O)COC(=O)CCc1nc2ccccc2s1)c1c(N)n(Cc2ccccc2)c(=O)[nH]c1=O | u | n | 16µM | n | n | n[0.505 µM]
Cc1nn(CC(=O)NCc2ccccc2Br)c(=O)c2cc3occc3n12 | n | x | n | x | x | n
O=C(NCCN1CCC(n2c(=O)[nH]c3ccccc32)CC1)C(c1ccccc1)c1ccccc1 | 16.4µM | -79.7 | 16.4µM | x | x | x
COc1cc(C(=S)N2CCCCC2)ccc1OCC(=O)Nc1ccc(F)cc1 | u | n | u | n | n | n
Cc1ccc(C2CCN(C(=O)c3cnn(-c4cccc(Cl)c4)c3C3CCN(C(=O)OC(C)(C)C)CC3)C2)cc1 (centres undefined) | 7.3µM | x | 13µM | x | x | n
O=C(Oc1ccccc1/C=C\C(=O)c1cc2ccccc2o1)c1cccc(F)c1 | 20.6µM | -68.0 | 5.17µM | n | u | n
Clc1ccc(Sc2cc(N3CCOCC3)nc(-c3ccccc3)n2)cc1 | 29µM | n | u | n | n | n
CN(C)CCNC(=O)c1csc(Nc2cccc3ccccc23)n1 | u | -60.7 | n | n | n | x
COc1ccc(NC(=O)Cn2cc(S(=O)(=O)c3ccccc3)c(=O)c3cc(C)ccc32)cc1Cl | n | x | n | x | x | n
Cc1ccc(S(=O)(=O)N(C)C)cc1NC(=S)NNC(=O)C(N)=O | n | n | n | n | n | n
COc1ccc(Cc2c(C3CCCCC3)nc3c(C)cc(Br)cn23)c(C)c1 | 2.6µM | n | 2.6µM | x | x | x
Cc1ccc(SC2=NS(=O)(=O)c3ccccc32)c(C)c1 | 1.26µM | x | 1.41µM | n | x | n
COc1ccc(-c2noc(CNS(=O)(=O)c3ccc(Br)cc3)n2)cc1OC | u | x | u | x | x | n
